# Results filed as inconclusive are left out. Values without a mark were called inactive. Calls follow the shape of the dose curve; as a rule, active = well fitted inhibition curve with a large enough effect in the repeat runs; inconclusive = weak or mixed curves, or effect the other way; inactive = no such curve, though single readings can be large or run the other way.
# Target: Nuclear receptor ROR-gamma (Homo sapiens) (UniProt P51449)
# Assay: qHTS assay to identify small molecule antagonists of the retinoid-related orphan receptor gamma (ROR-gamma) signaling pathway (AID 1159521; also: top concentration of the series differs between compounds; nearly all actives have a fitted effect of over 50% in size)
# Conditions: Tet-on RORgamma CHO cells, RORE-luciferase, 16 h; series mostly up to 92.4 µM; activity change, negative = inhibition: at the top concentration
# From the text: U.S. Tox21 Program National Center for Advancing Translational Sciences [NCATS] NIH Chemical Genomics Center [NCGC] U.S. Environmental Protection Agency [EPA] National Institutes of Environmental Health Sciences [NIEHS] National Toxicology Program [NTP] U.S. Food and Drug Administration [FDA] Tox21 Assay Overview: Nuclear steroid hormone receptors are involved in many biological processes including inflammatory responses, cell proliferation, and apoptosis. Environmental factors or compounds disrupting these nuclear receptor pathways and gene expression may promote susceptibility to immunotoxicants and autoimmune diseases. One important group of these expression factors are the retinoid-related orphan receptors. To assess compounds that may interfere with the retinoid-related orphan receptor gamma (ROR-gamma) transcription factor, a cell-based luciferase assay was used. The CHO cell-based assay utilizes a TET-inducible ROR expression factor and ROR response element-LUC reporter gene. Reporter gene activity was induced using Doxycycline Hyclate and measured after 16 hr incubation. Tet-on ROR gamma CHO cells were used to screen against the Tox21 10K compound library for ROR gamma antagonists by quantification of decreased reporter gene activity in terms of decreased luminescence.
# Tox21 Assay Protocol Summary: Tet-on ROR gamma CHO cells were dispensed at 1,000 cells in 4 uL of culture medium per well into white wall/solid bottom 1536-well plates using a Multidrop Combi (Thermo Scientific, Waltham, MA) dispenser. Following incubation at 37 C and 5% CO2 for 4 hr, 23 nL of compounds dissolved in DMSO, positive controls or DMSO only were transferred by a Pintool station (Kalypsys, San Diego, CA) and after 2 hr incubation at 37 C, one ul of 1 uM (final concentration) of Doxycycline Hyclate was added to all the wells by using a Flying Reagent Dispenser (FRD) (Aurora Discovery, San Diego, CA). After 16 hr incubation at 37 C and 5% CO2, 5 uL of ONE-Glo reagent (Promega Corporation, Madison, WI) was added to each assay plate using FRD. After 30 min incubation at room temperature, luminescence was quantified on a ViewLux plate reader (Perkin Elmer, Waltham, MA).
# % is scaled to controls: 0 for no effect and ±100 for the full control effect.
row,SMILES,"activity change, negative = inhibition"
1,CC(N)CCCC(C)(C)O (stereo not given),39.5% [at 42.5 µM]
2,CCC/C=C(\C=O)CC,-1.86%
3,O=C(NCN1CCOCC1)c1cnccn1,20% [at 42.5 µM]
4,CSc1cnccn1,31.5%
5,O=[N+]([O-])c1c(Cl)cc(Cl)cc1Cl,6.58%
6,C=C(C)c1cccc(C(C)(C)N=C=O)c1,-0.596%
7,CCO[Si](CC)(OCC)OCC,4.75%
8,CCO,12%
9,C=CCSSCCC,-1.88%
10,CCC(=O)Oc1ccc2c(c1)CC[C@@H]1[C@@H]2CC[C@@]2(C)[C@H]1C[C@@H](OC(=O)CC)[C@@H]2OC(=O)CC,-11.1% [at 42.5 µM]
11,CC(O)COC(C)(C)C (stereo not given),-0.943%
12,CCCCCCCCCCCCCBr,-1.17%
13,CO[C@@]1(NC(=O)Cc2cccs2)C(=O)N2C(C(=O)O)=C(COC(N)=O)CS[C@@H]21,-6.98% [at 42.5 µM]
14,CC(=O)OCC(=O)Nc1cc(C#N)cc(NC(=O)COC(C)=O)c1Cl,2.06% [at 42.5 µM]
15,C=CCCCCCCCCC(=O)OCCCC,7.09%
16,COC(=O)CCCCC(=O)O,3.04%
17,O=C(Cn1ccnc1[N+](=O)[O-])NCc1ccccc1,14% [at 42.5 µM]
18,CC(C)Cn1cnc2c1c(=O)n(C)c(=O)n2C,1.01% [at 42.5 µM]
19,Cn1c(=O)c2[nH]c(Br)nc2n(C)c1=O,-7.66% [at 42.5 µM]
20,CC1(C)Cc2cccc(N)c2O1,1.07%

row,SMILES,"activity change, negative = inhibition"
1,CCCCSCCCC,2.92%
2,CCCCOCCOC(=O)COc1ccc(Cl)cc1Cl,10%
3,CC(C)CO,11.6%
4,N#Cc1ccccc1O,7.2%
5,CN(C)CCOC(=O)C(c1ccccc1)C1(O)CCCC1 (stereo not given),34.1% [at 42.5 µM]
6,CCCCCC/C=C/C(=O)OC,26%
7,Cc1ccc2c(c1)C(=O)c1ccccc1C2=O,119%
8,CN1CCOC(c2ccccc2)c2ccccc2C1 (stereo not given),4.98% [at 42.5 µM]
9,CCC(C)OC(C)CC (stereo not given),2.77%
10,CCCC(=O)OCCC(C)CCC=C(C)C (stereo not given),-5.29%
11,CC1(C)Oc2ccc(C#N)cc2[C@@H](N2CCCC2=O)[C@@H]1O,6.09% [at 42.5 µM]
12,CC(=O)c1cc(C)oc1C,7.14%
13,COS(=O)(=O)O,2.05%
14,O=Cc1cc2ccccc2o1,2.36%
15,CC(S)C(C)S (stereo not given),1.94%
16,CCOC(=O)CC1(C)OCC(C)O1 (stereo not given),-0.604%
17,CC(C)=CCC[C@@](C)(O)[C@H]1CC=C(C)CC1,13.5% [at 42.5 µM]
18,CN(C)CCCO[C@@H]1[C@H]2OC(C)(C)O[C@H]2O[C@@H]1C(O)CO (stereo not given in full),26.3% [at 42.5 µM]
19,Nc1nnnn1-c1ccccc1,-2.09% [at 42.5 µM]
20,C#CCN[C@@H]1CCc2ccccc21,12.2% [at 42.5 µM]
